Laboratory results: PubChem BioAssay (NCI)
This is part of a sample that, as a whole, favours compounds with a hit. Of some 83,000 tested, about 20% had one in any assay.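 48-hour exposure, single concentration, 96-well plates; percent growth endpoint where 0 means no net growth. Active: below 10.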 The source made the active and inactive calls.

Legend:
Test in all cases: NCI-60 one-dose screen, 48 h (100 = growth as untreated, 0 = no growth, -100 = all killed)
Conditions in all cases: 10 µM unless noted
[1] = tested on: SR leukemia
[2] = tested on: RPMI-8226 leukemia
[3] = tested on: OVCAR-8 ovarian
[4] = tested on: OVCAR-5 ovarian
[5] = tested on: OVCAR-4 ovarian
[6] = tested on: SK-OV-3 ovarian
[7] = tested on: IGROV1 ovarian
[8] = tested on: OVCAR-3 ovarian
[9] = tested on: HS 578T breast
[10] = tested on: NCI/ADR-RES ovarian
[11] = tested on: T-47D breast
[12] = tested on: BT-549 breast
[13] = tested on: MDA-MB-435 melanoma
[14] = tested on: SW-620 colon
[15] = tested on: MCF7 breast
[16] = tested on: HCT-116 colon
[17] = tested on: HCC-2998 colon
[18] = tested on: KM12 colon

Measured: growth

O=C1COc2ccccc2C(=O)N1CCCCNc1ccccc1
inactive: [1] 84.8% | [2] 28.3% | [3] 93.9% | [4] 107% | [5] 112% | [6] 84.8% | [7] 99.9% | [8] 105% | [9] 108% | [10] 94.6% | [11] 73.3% | [12] 46% | [13] 98.1% | [14] 92.3% | [15] 82.8% | [16] 77.4% | [17] 94.5% | [18] 79.9%

OCc1cnccc1NC12CC3CC(CC(C3)C1)C2
inactive: [1] 98.9% | [2] 96.8% | [3] 93.8% | [4] 107% | [5] 101% | [6] 100% | [7] 102% | [8] 103% | [9] 103% | [10] 98.8% | [11] 89.4% | [12] 110% | [13] 105% | [14] 103% | [15] 101% | [16] 99.6% | [17] 105% | [18] 103%

COc1ccc(-c2nnc(NC(=O)CN3CCN(c4cc5c(cc4F)c(=O)c(C(=O)O)cn5C4CC4)CC3)s2)cc1OC
inactive: [1] 102% | [2] 102% | [3] 98.4% | [4] 106% | [5] 104% | [6] 98.6% | [7] 104% | [8] 106% | [9] 91.5% | [10] 103% | [11] 101% | [12] 105% | [13] 103% | [14] 105% | [15] 106% | [16] 103% | [17] 99.6% | [18] 98.2%

O=C(Cn1c2ccccc2c2ccncc21)N/N=C/c1cc(O)c(O)c(O)c1
inactive: [1] 106% | [2] 100% | [3] 103% | [4] 111% | [5] 110% | [6] 99.4% | [7] 107% | [8] 106% | [9] 105% | [10] 103% | [11] 98.2% | [12] 107% | [13] 111% | [14] 109% | [15] 106% | [16] 101% | [17] 105% | [18] 95.3%

C#CC(=O)/C=C/CCCCCCC#CC(=O)CCC(=O)C#CCCCCCC/C=C/C(=O)C#C
inactive: [4] 57.7% | [5] 23.5% | [6] 91.8% | [9] 47% | [10] 11% | [11] 24.8% | [15] 21.6% | [17] 63.9% | [18] 49.2%
active: [1] -34.8% | [2] -31.6% | [3] 8.53% | [7] -39.5% | [8] 7.03% | [12] -15.3% | [13] -33.6% | [14] 8.47% | [16] -7.8%

CCCCC(=O)Nc1nc2ccc(SCCC)cc2s1
active: [1] 6.63% | [13] 4.42%
inactive: [2] 15.7% | [3] 56.7% | [4] 69% | [5] 81.1% | [6] 66% | [7] 54.2% | [8] 22.8% | [9] 48.9% | [10] 13% | [11] 48% | [12] 40.6% | [14] 34.6% | [15] 35% | [16] 31.1% | [17] 77.1% | [18] 34.1%

O=C1c2ccccc2C(=O)c2c(NCCN=Cc3c(O)ccc4ccccc34)cccc21
inactive: [1] 32% | [2] 78.7% | [3] 69.9% | [4] 112% | [5] 94.3% | [6] 84.2% | [7] 65.5% | [8] 83.7% | [9] 82.7% | [10] 85.5% | [11] 75% | [12] 106% | [13] 96% | [14] 79.3% | [15] 72.6% | [16] 45.5% | [17] 95.7% | [18] 89%

Nc1ncnc2c1ncn2C1OC(COC(c2ccccc2)(c2ccccc2)c2ccccc2)C(O)C1O (stereo unspecified)
inactive: [1] 89.6% | [2] 82.1% | [3] 96.7% | [4] 85.7% | [5] 95.2% | [6] 123% | [7] 107% | [8] 106% | [9] 84.1% | [10] 89.2% | [11] 103% | [12] 94% | [13] 99.6% | [14] 98% | [15] 94.2% | [16] 92.4% | [17] 78.9% | [18] 99.2%

CCNc1ncnc2n[nH]nc12
inactive: [1] 94% | [2] 95.5% | [3] 99.6% | [4] 103% | [5] 94.7% | [6] 101% | [7] 111% | [8] 106% | [9] 103% | [10] 108% | [11] 99.2% | [12] 94% | [13] 99.5% | [14] 95.8% | [15] 98.3% | [16] 98.8% | [17] 106% | [18] 105%

COc1ccc(Cn2cc(COc3ccc4c5ccnc(C)c5n(CCCc5ccccc5)c4c3)nn2)cc1
inactive: [3] 61.9% | [4] 111% | [5] 70.2% | [6] 95.3% | [7] 75.3% | [8] 76% | [9] 77.8% | [10] 67% | [11] 61.8% | [12] 67.5% | [13] 63.2% | [14] 65.5% | [15] 47.7% | [16] 51.5% | [17] 83% | [18] 59.7%
active: [1] -29% | [2] -3.72%

COc1cc2ncnc(Oc3ccc(NC(=O)Nc4ccc(CN5CCOCC5)c(C(F)(F)F)c4)c4ccccc34)c2cc1OC
inactive: [1] 17.1% | [3] 18.9% | [4] 50.1% | [5] 13.7% | [8] 31.9% | [9] 45.5% | [10] 21.8% | [11] 10.3% | [12] 25.2% | [14] 24.8% | [16] 17.4% | [17] 75.9%
active: [2] -20.4% | [6] -6.16% | [7] 6.05% | [13] 6.39% | [15] 8.45% | [18] 6.26%

COc1ccc(SC2c3ccc(O)cc3Oc3nc(N)c(C#N)c(N)c32)cc1 (stereo unspecified)
inactive: [1] 59.9% | [2] 96.7% | [3] 98% | [4] 129% | [5] 92.9% | [6] 120% | [7] 74.3% | [8] 88.1% | [9] 94.4% | [10] 98.8% | [11] 85.4% | [12] 30.7% | [13] 87% | [14] 105% | [15] 90.7% | [16] 94.9% | [17] 92.7% | [18] 65.5%

COc1ccc2c(c1)OC(N(C(C)=O)C(C)=O)=C(C#N)C2c1ccc(F)cc1 (stereo unspecified)
active: [2] 3.13% | [13] -29.2%
inactive: [1] 12.4% | [3] 38.5% | [4] 65.2% | [5] 81.9% | [6] 23.9% | [7] 56.1% | [8] 11.9% | [9] 23.6% | [10] 30.6% | [11] 42% | [12] 38.1% | [14] 20.9% | [15] 17.8% | [16] 25.5% | [17] 59.2% | [18] 25.6%

CC(C)[C@@H]1NC(=O)[C@]2(C)CSC(=N2)c2ccnc(c2)CNC(=O)C[C@@H](/C=C/CCS)OC1=O
inactive: [4] 18.2% | [5] 27.3% | [10] 29.8% | [12] 42.7% | [15] 16.1%
active: [1] 7.26% | [2] -18.5% | [3] -3.79% | [6] -7.53% | [7] 0.54% | [8] -6.18% | [9] 9.92% | [11] -24.6% | [13] 5.07% | [14] 4.68% | [16] -39.2% | [17] -66.5% | [18] 6.09%

Cc1ccc2oc(=O)cc(C3C(C#N)=C(N)Oc4c3ccc3ccccc43)c2c1 (stereo unspecified)
active: [13] 6.57%
inactive: [1] 27.6% | [2] 70.2% | [3] 85.8% | [4] 99.3% | [5] 87.8% | [6] 88.1% | [7] 75.6% | [8] 75.6% | [9] 85.5% | [10] 62.9% | [11] 69% | [12] 70.2% | [14] 55% | [15] 42.1% | [16] 69.2% | [17] 91.4% | [18] 55.1%

Nn1c(CN2CCN(c3cc4c(cc3F)c(=O)c(C(=O)O)cn4C3CC3)CC2)n[nH]c1=S
inactive: [1] 99.1% | [2] 102% | [3] 106% | [4] 108% | [5] 102% | [6] 107% | [7] 97.3% | [8] 103% | [9] 108% | [10] 106% | [11] 98.3% | [12] 112% | [13] 97.9% | [14] 105% | [15] 93.4% | [16] 102% | [17] 92.7% | [18] 103%

COc1cc(/C=C/C(=O)N2CCC=CC2=O)cc(OC)c1OC
inactive: [1] 10.3% | [4] 86.6% | [5] 48.8% | [6] 105% | [7] 30.9% | [8] 18.5% | [9] 84.5% | [10] 67.2% | [11] 25.6% | [12] 58.3% | [13] 57.2% | [14] 29.3% | [15] 15.3% | [17] 100% | [18] 66.6%
active: [2] -11.3% | [3] 4.06% | [16] 6.96%
